{"source": "PubChem BioAssay AID488975", "about": "(Johns Hopkins Ion Channel Center, 2010)", "note": "Screen size: about 310,000 compounds; about 2,600 (0.84%) were called active.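 Rule for the calls: active = B-score over 3 SD under the library average, and starting fluorescence ratio not unusually high; inactive = the rest.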 The list comes from a sample in which actives are over-represented; it also holds similar structures and randomly drawn compounds.", "data": [{"biological_target": "High affinity choline transporter 1 (Homo sapiens) (UniProt Q9GZV3)", "sequence (Q9GZV3 whole entry, looked up)": "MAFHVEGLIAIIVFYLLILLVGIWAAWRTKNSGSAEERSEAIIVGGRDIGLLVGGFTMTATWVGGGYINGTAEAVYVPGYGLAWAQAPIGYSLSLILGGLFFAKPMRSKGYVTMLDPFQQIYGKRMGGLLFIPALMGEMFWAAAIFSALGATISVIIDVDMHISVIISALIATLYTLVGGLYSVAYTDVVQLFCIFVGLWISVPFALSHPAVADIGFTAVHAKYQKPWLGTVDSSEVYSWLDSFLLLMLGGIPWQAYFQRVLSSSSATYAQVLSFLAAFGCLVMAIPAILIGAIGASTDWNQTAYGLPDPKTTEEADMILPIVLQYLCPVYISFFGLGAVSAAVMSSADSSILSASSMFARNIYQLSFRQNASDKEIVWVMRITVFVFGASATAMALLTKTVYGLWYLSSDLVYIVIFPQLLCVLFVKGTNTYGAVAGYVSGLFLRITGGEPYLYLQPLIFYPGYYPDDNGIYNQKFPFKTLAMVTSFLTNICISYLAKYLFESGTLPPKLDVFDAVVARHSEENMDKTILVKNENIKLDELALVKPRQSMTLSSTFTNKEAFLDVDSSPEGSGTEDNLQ", "test": "inhibitors of human choline transporter CHT (AID 488975);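 for B-score: choline stimulus applied at its EC90 after an EC20 pre-addition; B-score computed on integrated fluorescence ratio after choline addition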", "details": "CHT-expressing cells, membrane potential dye, choline response, at 10 µM; hits give low values", "values": [{"smiles": "COc1ccc(-n2nnnc2SCC(=O)c2ccc(OC)c(OC)c2)cc1", "B-score": "inactive"}, {"smiles": "CCOC(=O)NC(=O)/C(C#N)=C\\c1ccccc1", "B-score": "inactive"}, {"smiles": "O=c1c2ccccc2nnn1CSc1nnnn1-c1ccccc1", "B-score": "inactive"}, {"smiles": "CCC(C(=O)N1CCOCC1)n1c(C(=O)OC)cc2occc21", "note": "(stereo not given)", "B-score": "-6.51 (active)"}, {"smiles": "O=c1c2ccccc2nnn1CSc1nc2sc3c(c2c(=O)n1CC1CCCO1)CCC3", "note": "(stereo not given)", "B-score": "-11.3 (active)"}, {"smiles": "O=C1[C@H]2[C@@H](c3ccc(Cl)cc3)N3C(=O)N(c4cccc(F)c4)C(=O)[C@@]3(Cc3ccccc3)[C@H]2C(=O)N1C1CCCCC1", "B-score": "inactive"}, {"smiles": "Cc1cccc(NC(=O)c2nc(S(=O)(=O)Cc3ccccc3)ncc2Cl)c1", "B-score": "inactive"}, {"smiles": "O=c1c(Cl)c(NC2CC2)cnn1-c1ccccc1", "B-score": "inactive"}, {"smiles": "CC1(c2ccccc2)NC(=O)N(CC(=O)Nc2cc(Cl)ccc2N2CCOCC2)C1=O", "note": "(stereo not given)", "B-score": "inactive"}, {"smiles": "CC(NC(=O)c1ccc(N2CCNCC2)c([N+](=O)[O-])c1)C12CC3CC(CC(C3)C1)C2", "note": "(stereo not given)", "B-score": "-5.65 (active)"}, {"smiles": "CCCCN(C(=O)CCNC(=O)NC12CC3CC(CC(C3)C1)C2)c1c(N)n(CCCC)c(=O)[nH]c1=O", "B-score": "inactive"}, {"smiles": "OC1CN=C2Sc3ccccc3N2C1", "note": "(stereo not given)", "B-score": "-5.4 (active)"}, {"smiles": "CC1CCN(c2ccc(C(=O)Nc3nnc(C4CC4)s3)cc2[N+](=O)[O-])CC1", "B-score": "inactive"}, {"smiles": "COC(=O)CN1C(=S)N(c2ccccc2)C(=O)C1CC(=O)Nc1ccc(Cl)cc1", "note": "(stereo not given)", "B-score": "inactive"}, {"smiles": "COc1ccc(NC(=O)CN(C)C(=O)c2cc(-c3ccc(C)o3)nc3ccccc23)cc1", "B-score": "inactive"}, {"smiles": "CCOC(=O)C(C)N(c1ccccc1Cl)S(C)(=O)=O", "note": "(stereo not given)", "B-score": "inactive"}, {"smiles": "Cc1cc(=O)[nH]c(SCc2cc(Cl)ccc2OC(F)F)n1", "B-score": "inactive"}, {"smiles": "Cc1ccc(S(=O)(=O)NC(C)C(=O)NCc2ccc(Cl)cc2)cc1", "note": "(stereo not given)", "B-score": "inactive"}, {"smiles": "Cn1c2ccccc2c(=O)c2c(O)cccc21", "B-score": "-5.96 (active)"}, {"smiles": "CCOc1ccccc1Nc1ccc2nonc2c1[N+](=O)[O-]", "B-score": "-6.62 (active)"}, {"smiles": "CCCCOc1ccc(Cl)cc1CSc1nncn1N", "B-score": "-4.96 (active)"}, {"smiles": "O=C(Cn1ncc2c3ccccc3n(Cc3ccccc3)c2c1=O)NCc1ccccn1", "B-score": "inactive"}, {"smiles": "CC(=O)CC(CC(=O)NC1CCCCC1)c1ccccc1", "note": "(stereo not given)", "B-score": "inactive"}, {"smiles": "Cc1cc(C)n(-c2cc(Oc3ccccc3)ncn2)n1", "B-score": "inactive"}, {"smiles": "CCOC(=O)C1C(c2ccc(Cl)cc2)NC(=S)NC1(O)C(F)(F)F", "note": "(stereo not given)", "B-score": "inactive"}, {"smiles": "Cc1ccccc1Nc1c([N+](=O)[O-])ccc2nonc12", "B-score": "inactive"}, {"smiles": "COc1cccc(-c2nn(-c3ccccc3)cc2/C=C(\\C#N)C(=O)NCCCn2ccnc2)c1", "B-score": "-6.63 (active)"}, {"smiles": "CCCCn1c(N)c(N(CC(C)C)C(=O)c2ccc(-n3c(C)ccc3C)cc2)c(=O)[nH]c1=O", "B-score": "inactive"}, {"smiles": "C=CCNc1cnn(-c2ccc(C)cc2)c(=O)c1Cl", "B-score": "inactive"}, {"smiles": "O=C(Nc1ccccc1N1CCCC1)c1ccc(F)c(S(=O)(=O)N2CCOCC2)c1", "B-score": "inactive"}, {"smiles": "COc1ccc(-c2cc(C(=O)N/N=C/c3cccnc3)c3ccccc3n2)c(OC)c1", "B-score": "inactive"}, {"smiles": "O=C(NCc1ccccn1)Nc1ccc(F)cc1", "B-score": "inactive"}, {"smiles": "Cn1cc([N+](=O)[O-])c(C(=O)Nc2cnn(Cc3ccc(F)cc3)c2)n1", "B-score": "inactive"}, {"smiles": "CCN1C(=O)[C@H]2[C@@H](c3ccc(SC4CCCCC4)c(OC)c3)N[C@@](Cc3ccccc3)(C(=O)OC)[C@H]2C1=O", "B-score": "inactive"}, {"smiles": "Cc1ccccc1NC(=O)COc1cccc2c1CCNC2=O", "B-score": "inactive"}, {"smiles": "Cc1ccc(S(=O)(=O)N2CCCCC2)cc1C(=O)N(C)CC(=O)Nc1cccc(F)c1", "B-score": "inactive"}, {"smiles": "COc1ccc(-n2nnnc2CNC(=O)c2ccc3ccccc3c2)cc1", "B-score": "-5.47 (active)"}, {"smiles": "O=S(=O)(NCCCc1ccccc1)c1ccc(Br)cc1", "B-score": "inactive"}, {"smiles": "CCN(CC)CCn1c2c(c(SCC(=O)Nc3ccc(C(C)C)cc3)nc1=O)CCC2", "B-score": "inactive"}, {"smiles": "O=C(COc1ccc(Cl)cc1)N1CCN(c2cccc(C(F)(F)F)c2)CC1", "B-score": "inactive"}, {"smiles": "CCCCn1c(=O)c(C(C)=O)c(O)c2ccccc21", "B-score": "inactive"}, {"smiles": "Cc1cc(NC(=O)Cn2nc(C(F)(F)F)c3c2CCCC3)no1", "B-score": "inactive"}, {"smiles": "O=C(Cn1nc(C(F)(F)F)c2c1CCC2)NCc1ccc(F)cc1", "B-score": "-6.14 (active)"}, {"smiles": "CC(C)c1ccc(S(=O)(=O)N2CCN(C(=O)CN3C(=O)NC(C)(c4ccccc4)C3=O)CC2)cc1", "note": "(stereo not given)", "B-score": "inactive"}, {"smiles": "CCOC(=O)N1CCN(C(=O)c2ccc(S(=O)(=O)Nc3cccc(C(F)(F)F)c3)cc2)CC1", "B-score": "inactive"}, {"smiles": "O=C(NCCCc1ccccc1)C(=O)c1c[nH]c2ccccc12", "B-score": "inactive"}, {"smiles": "CC(=O)N1CCN(S(=O)(=O)c2cccc(C(=O)NC3CCC(C)CC3)c2)CC1", "note": "(stereo not given)", "B-score": "-4.99 (active)"}, {"smiles": "N=c1oc2ccccc2cc1C(=O)NCc1ccccc1", "B-score": "inactive"}, {"smiles": "Cc1sc2ncnc(N3CCC(C(=O)NNC(=O)c4ccc(F)cc4)CC3)c2c1C", "B-score": "inactive"}, {"smiles": "CC(C)CN(C(=O)COC(=O)c1ccc(Cl)c(N)c1)c1c(N)n(Cc2ccccc2)c(=O)[nH]c1=O", "B-score": "inactive"}, {"smiles": "CN1CCCN(S(=O)(=O)c2ccc3c(c2)OCCO3)CC1", "B-score": "inactive"}, {"smiles": "COc1ccc(CC2c3cc(OC)c(OC)cc3CC[N+]2(C)CCC(=O)OCCCCCOC(=O)CC[N+]2(C)CCc3cc(OC)c(OC)cc3C2Cc2ccc(OC)c(OC)c2)cc1OC", "note": "(stereo not given)", "B-score": "inactive"}, {"smiles": "O=C(Nc1ncccc1O)c1ccc(C(=O)c2ccccc2)cc1", "B-score": "inactive"}, {"smiles": "CC1CCC(CN2CCN=C2N(C)C)CC1", "note": "(stereo not given)", "B-score": "inactive"}, {"smiles": "CCOC(=O)c1ccc(NC(=O)c2cccnc2)cc1", "B-score": "inactive"}, {"smiles": "O=[N+]([O-])c1ncc(Br)cc1Nc1ccccc1", "B-score": "inactive"}, {"smiles": "O=C(NCCC1CCCCN1S(=O)(=O)c1ccc(Cl)cc1)C(=O)NCc1ccco1", "note": "(stereo not given)", "B-score": "inactive"}, {"smiles": "CC(C)Cn1c(CN(Cc2ccccc2)Cc2ccccc2)nc2c1c(=O)n(C)c(=O)n2C", "B-score": "inactive"}, {"smiles": "CCN1CN(Cc2ccccc2)CNC1=S", "B-score": "inactive"}, {"smiles": "CCc1ccc(NC(=O)CN2C(=O)COc3ccc(S(=O)(=O)N4CCCC4)cc32)cc1", "B-score": "inactive"}]}]}
